# Experimental data published in ChEMBL document CHEMBL5606458, “ASAP - ZIKV NS2B-NS3 protease fluorescence single point” (2024).
# In all, about 2,700 compounds went through this assay and about 160 (5.9%) showed an effect of 50% or more. The sample holds strong results, similar compounds and a random draw of the others, so the mix is not that of the screen.
# Biological target: Nonstructural protein 3 (Zika virus) (UniProt A0A024AXB9)
# Sequence (A0A024AXB9 as listed by the source): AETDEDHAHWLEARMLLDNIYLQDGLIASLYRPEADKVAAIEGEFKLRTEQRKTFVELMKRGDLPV
structure (smiles),measurement,setting,value
CCn1ccnc(N2CC[C@@H](CC#N)C2)c1=O,inhibition,"PRVABC59, Concentration 49.5 uM, Number of replicates 2.0, Standard deviation 4.2825905047110036 %",7.54%
same,inhibition,"PRVABC59, Concentration 99.01 uM, Number of replicates 2.0, Standard deviation 3.0053265516656906 %",14.9%
same,inhibition,"PRVABC59, Concentration 198.0 uM, Number of replicates 2.0, Standard deviation 1.5959318913639373 %",26%
CCn1ccnc(N(C)[C@@H](CO)Cc2c[nH]c3ccccc23)c1=O,inhibition,"PRVABC59, Concentration 49.5 uM, Number of replicates 2.0, Standard deviation 1.5047267855359387 %",5.63%
same,inhibition,"PRVABC59, Concentration 99.01 uM, Number of replicates 2.0, Standard deviation 0.8040526249565179 %",13%
same,inhibition,"PRVABC59, Concentration 198.0 uM, Number of replicates 2.0, Standard deviation 1.5605190977207197 %",25.3%
c1ccc2c(CN3CCC(c4c[nH]c5ncccc45)CC3)c[nH]c2c1,inhibition,"PRVABC59, Concentration 49.5 uM, Number of replicates 2.0, Standard deviation 1.5803867849339672 %",58.2%
same,inhibition,"PRVABC59, Concentration 99.01 uM, Number of replicates 2.0, Standard deviation 1.538935865185685 %",72.5%
same,inhibition,"PRVABC59, Concentration 198.0 uM, Number of replicates 2.0, Standard deviation 1.43011742277759 %",82.3%
N#C[C@H]1CCCN(Cc2c[nH]c3ccccc23)C1,inhibition,"PRVABC59, Concentration 49.5 uM, Number of replicates 2.0, Standard deviation 3.0443309311516127 %",3.62%
same,inhibition,"PRVABC59, Concentration 99.01 uM, Number of replicates 2.0, Standard deviation 5.606340240027709 %",5.66%
same,inhibition,"PRVABC59, Concentration 198.0 uM, Number of replicates 2.0, Standard deviation 2.4427254668079588 %",8.81%
O[C@H]1CCCN(Cc2c[nH]c3ccccc23)C1,inhibition,"PRVABC59, Concentration 49.5 uM, Number of replicates 2.0, Standard deviation 18.69396289412785 %",21%
same,inhibition,"PRVABC59, Concentration 99.01 uM, Number of replicates 2.0, Standard deviation 0.9286103864725214 %",13.9%
same,inhibition,"PRVABC59, Concentration 198.0 uM, Number of replicates 2.0, Standard deviation 2.4132961769541357 %",24.7%
C[C@@H](CO)N1CC[C@H](c2c[nH]c3ccccc23)C1,inhibition,"PRVABC59, Concentration 49.5 uM, Number of replicates 2.0, Standard deviation 2.959092091051968 %",-1.43%
same,inhibition,"PRVABC59, Concentration 99.01 uM, Number of replicates 2.0, Standard deviation 1.9403190167556676 %",0.816%
same,inhibition,"PRVABC59, Concentration 198.0 uM, Number of replicates 2.0, Standard deviation 2.4285693519175138 %",5.47%
C[C@@H](Cc1c[nH]c2ccccc12)N1CC[C@H](n2ncc3ccccc32)C1,inhibition,"PRVABC59, Concentration 49.5 uM, Number of replicates 2.0, Standard deviation 0.39220306220212786 %",9.38%
same,inhibition,"PRVABC59, Concentration 99.01 uM, Number of replicates 2.0, Standard deviation 0.9766631885715499 %",10.3%
same,inhibition,"PRVABC59, Concentration 198.0 uM, Number of replicates 2.0, Standard deviation 1.7687599327172854 %",8.18%
c1cc(CN2CCC(c3c[nH]c4ncccc34)CC2)c2[nH]ccc2c1,inhibition,"PRVABC59, Concentration 49.5 uM, Number of replicates 2.0, Standard deviation 0.810920201040277 %",22.9%
same,inhibition,"PRVABC59, Concentration 99.01 uM, Number of replicates 2.0, Standard deviation 0.8653267248460199 %",30.1%
same,inhibition,"PRVABC59, Concentration 198.0 uM, Number of replicates 2.0, Standard deviation 1.207313671508752 %",32%
C[C@@H](Cc1c[nH]c2ccccc12)N1CC[C@H](c2c[nH]c3ccccc23)C1,inhibition,"PRVABC59, Concentration 49.5 uM, Number of replicates 2.0, Standard deviation 2.440376707234144 %",29.4%
same,inhibition,"PRVABC59, Concentration 99.01 uM, Number of replicates 2.0, Standard deviation 1.7661943697547304 %",46%
same,inhibition,"PRVABC59, Concentration 198.0 uM, Number of replicates 2.0, Standard deviation 0.6921254310022592 %",60.4%
O[C@@H]1CN(Cc2c[nH]c3ccccc23)CC[C@@H]1c1ccccc1,inhibition,"PRVABC59, Concentration 49.5 uM, Number of replicates 2.0, Standard deviation 0.3811882362248968 %",52.4%
same,inhibition,"PRVABC59, Concentration 99.01 uM, Number of replicates 2.0, Standard deviation 0.3137721603955992 %",68%
same,inhibition,"PRVABC59, Concentration 198.0 uM, Number of replicates 2.0, Standard deviation 0.1218792449994391 %",78.3%
